Compound activity: PubChem BioAssay, National Center for Advancing Translational Sciences (NCATS)
KDM5B inhibitor = KDM5B demethylase inhibition. Q9UGL1. KDM5B demethylase, FDH-coupled NADH fluorescence (FDH is formaldehyde dehydrogenase). Potency, µM (highest dose often 57.7 µM), most hits filed as inhibitors. 2.6% of 220,000 active; active means well fitted inhibition curve with a large enough effect; further: 0% is about no effect; nearly all actives have a fitted effect of over 70% in size
Target sequence (Q9UGL1 whole entry, looked up): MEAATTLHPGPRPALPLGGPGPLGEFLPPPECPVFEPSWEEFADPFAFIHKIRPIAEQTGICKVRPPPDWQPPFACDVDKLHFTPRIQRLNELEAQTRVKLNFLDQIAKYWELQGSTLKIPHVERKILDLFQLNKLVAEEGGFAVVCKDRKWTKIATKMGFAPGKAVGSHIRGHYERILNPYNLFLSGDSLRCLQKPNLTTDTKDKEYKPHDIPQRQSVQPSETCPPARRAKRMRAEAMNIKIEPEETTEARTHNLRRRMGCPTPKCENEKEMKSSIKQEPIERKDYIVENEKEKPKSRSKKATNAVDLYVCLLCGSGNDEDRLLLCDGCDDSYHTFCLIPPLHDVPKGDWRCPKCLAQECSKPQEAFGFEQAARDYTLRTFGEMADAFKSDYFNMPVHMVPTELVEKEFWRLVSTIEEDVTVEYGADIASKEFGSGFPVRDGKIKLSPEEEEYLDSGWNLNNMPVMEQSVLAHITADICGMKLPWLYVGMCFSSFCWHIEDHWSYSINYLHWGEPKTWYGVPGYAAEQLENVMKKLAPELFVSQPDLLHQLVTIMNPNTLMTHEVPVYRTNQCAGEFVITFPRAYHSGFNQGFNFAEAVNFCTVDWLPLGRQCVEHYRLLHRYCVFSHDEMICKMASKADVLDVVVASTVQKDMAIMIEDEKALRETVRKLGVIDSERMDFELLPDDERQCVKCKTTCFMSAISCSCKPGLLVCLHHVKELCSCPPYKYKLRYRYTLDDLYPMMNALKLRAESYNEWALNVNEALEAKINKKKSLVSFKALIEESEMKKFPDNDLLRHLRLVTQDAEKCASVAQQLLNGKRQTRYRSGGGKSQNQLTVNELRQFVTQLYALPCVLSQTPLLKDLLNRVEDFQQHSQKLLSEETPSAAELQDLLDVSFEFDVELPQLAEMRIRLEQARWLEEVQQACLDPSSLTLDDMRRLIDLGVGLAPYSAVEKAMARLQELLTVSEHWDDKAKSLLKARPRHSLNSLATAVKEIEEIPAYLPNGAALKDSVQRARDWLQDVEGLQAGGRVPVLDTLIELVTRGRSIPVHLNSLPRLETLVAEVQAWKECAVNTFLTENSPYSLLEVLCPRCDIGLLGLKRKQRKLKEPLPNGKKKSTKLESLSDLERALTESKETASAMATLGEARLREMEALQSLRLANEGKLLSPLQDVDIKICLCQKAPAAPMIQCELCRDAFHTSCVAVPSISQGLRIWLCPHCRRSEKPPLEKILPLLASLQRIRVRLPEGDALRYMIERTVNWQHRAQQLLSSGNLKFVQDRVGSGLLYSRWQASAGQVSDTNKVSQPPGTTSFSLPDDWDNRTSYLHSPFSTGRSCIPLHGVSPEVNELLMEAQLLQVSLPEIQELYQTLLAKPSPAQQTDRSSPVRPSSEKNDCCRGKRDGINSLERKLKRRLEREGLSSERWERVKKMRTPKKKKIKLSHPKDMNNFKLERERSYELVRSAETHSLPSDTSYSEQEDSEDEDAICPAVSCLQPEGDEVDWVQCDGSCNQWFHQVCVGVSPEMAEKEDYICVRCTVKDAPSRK
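Coupled FDH/NAD⁺ fluorescence readout. KDM5BΔAP 200 nM final; compound titration, 10 min RT preincubation; substrate mix 12.5 µM H3K4me3, 25 µM 2-OG, 50 µM Fe(II), 100 µM ascorbate, 0.25 mM NAD⁺, 0.25 U/mL FDH; ΔRFU over 30 min.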
Numbers without * were called inactive. The entries come from a sample that favours hits as a whole. Potency means the concentration at half of the fitted maximal effect.

Screening O=C(OCC(=O)N1CCNC1=O)c1csc(NCc2ccccc2)n1 returned KDM5B inhibitor inactive.
Screening CCn1nc(C(=O)Nc2ccc3c(c2)CCC3)c2ccccc2c1=O returned KDM5B inhibitor inactive.
For Cc1cccc(N(C)S(=O)(=O)c2ccc3oc(=O)ccc3c2)c1C the results were KDM5B inhibitor inactive.
Cc1cc(Cl)c2cccc(C(F)(F)F)c2n1 was read as KDM5B inhibitor inactive.
`CN1CCCC2(CCN(c3ccc(C#N)cn3)C2)C1=O` (configuration not stated) gave KDM5B inhibitor inactive.
For CCCc1cc(C(=O)N2CCCC(Cc3ccccc3F)(C(=O)OCC)C2)n(C)n1 (configuration not stated) the results were KDM5B inhibitor inactive.
For O=c1c2cc(-c3ccc(F)cc3)nn2ccn1CC(O)c1ccc2c(c1)OCO2 (configuration not stated) the results were KDM5B inhibitor 31.6µM*.
For O=C(Cc1ccccc1)N1CCN(c2cc(-c3ccccc3)[nH]n2)CC1 the results were KDM5B inhibitor inactive.
Cc1nc(C2CC2)ncc1C(=O)N1CCC2(CC1)NC(=O)CC2C(=O)O (configuration not stated) was read as KDM5B inhibitor inactive.
Screening CC(C)C1=NOC2(CCN(C(=O)c3ccc4c(c3)OCO4)CC2)C1 returned KDM5B inhibitor inactive.
`CC(=O)Nc1cccc(-c2csc(Nc3ccccc3C)n2)c1` gave KDM5B inhibitor inactive.
Screening O=C(c1ccc(Br)cc1)N1CCC(CN2CCOCC2)CC1 returned KDM5B inhibitor inactive.
`Cc1nc2cc(F)ccc2cc1C(=O)N1CCN(c2ccccc2F)CC1` gave KDM5B inhibitor inactive.
For COC1CCC(C(=O)N2CCCn3nc(C)c(-c4ccccc4Oc4ccccc4)c32)CC1 (configuration not stated) the results were KDM5B inhibitor inactive.
`O=C(Cn1ccn2nc(-c3ccc(F)cc3)c(CO)c2c1=O)NCc1ccccc1Cl` gave KDM5B inhibitor 28.2µM*.
Screening CC(C)(C)C1CCC(NC(=O)c2ccncc2)CC1 (configuration not stated) returned KDM5B inhibitor inactive.
O=S(Cc1ccc(Cl)cc1)Cc1cccc(C(F)(F)F)c1 (configuration not stated) was read as KDM5B inhibitor inactive.
COC(=O)C1CCN(C(=O)CC[C@H]2CNC(=O)[C@@H]3[C@@H](CCN3C(C)C)N2C)CC1 was read as KDM5B inhibitor inactive.
For CC(NC1CC1)c1ccc2ccccc2c1 (configuration not stated) the results were KDM5B inhibitor inactive.
For Cn1c(=O)c2sccc2n2c(CCCC(=O)N3CCN(c4ccccc4F)CC3)nnc12 the results were KDM5B inhibitor inactive.
O=[S+]([O-])(NC1CCCN(c2nc3ncccc3o2)C1)c1cccc(C(F)(F)F)c1 (configuration not stated) was read as KDM5B inhibitor inactive.
CC(C)(C)NS(=O)(=O)c1ccccc1-c1nc(N)nc2c1CCC2 was read as KDM5B inhibitor 22.4µM*.
Screening COc1ccccc1C(=O)N1CCC2(CC1)COc1ccccc1CN2 returned KDM5B inhibitor inactive.
Screening CN1CC(=O)N(C2CCCNC2)Cc2c(NCCc3cccc(F)c3)ncnc21 (configuration not stated) returned KDM5B inhibitor inactive.
CN(C)CCNC(=O)c1nc2nc(-c3ccccc3)c(-c3cccnc3)cc2n1C was read as KDM5B inhibitor 20µM*.
Screening Cc1ccccc1-c1cccc(CCOc2cnc3c(ccn3CC(=O)O)c2)c1 returned KDM5B inhibitor 39.8µM*.
`Cc1cccc(N(C)C(=O)Cn2ccn3nc(-c4ccc(F)cc4)c(CO)c3c2=O)c1` gave KDM5B inhibitor inactive.
For O=C(O)Cn1ccc2cc(OCc3cccc(-c4ccc(F)c(Cl)c4)c3)cnc21 the results were KDM5B inhibitor 39.8µM*.
COc1ccccc1/C=C/C=C(/C#N)C(=O)NC(C)c1ccccc1 (configuration not stated) was read as KDM5B inhibitor inactive.
For CC(Sc1ccc(Br)cn1)C(=O)Nc1cccc(Br)c1 (configuration not stated) the results were KDM5B inhibitor inactive.
For Nc1cccc(C(=O)NCC2CCN(Cc3cc(F)cc(F)c3)C2)c1 (configuration not stated) the results were KDM5B inhibitor 28.2µM*.
Cn1cc(-c2cc(=O)c3ccnc(Nc4ccc5[nH]ccc5c4)c3o2)cn1 was read as KDM5B inhibitor inactive.
`O=C(NCCCNC(=O)c1cc2ccccc2[nH]1)c1ccc(-c2ccccc2)cc1` gave KDM5B inhibitor inactive.
For CC(NS(=O)(=O)c1ccc(Cl)s1)c1cc2ccccc2o1 (configuration not stated) the results were KDM5B inhibitor inactive.
For CC1(C)CC(NC(=O)CCc2ncc(-c3ccccc3)o2)CC(C)(C)N1 the results were KDM5B inhibitor inactive.
NC1CCc2nn(CC(=O)N3CCCN(c4ncccn4)CC3)c(=O)n2CC1 (configuration not stated) was read as KDM5B inhibitor 28.2µM*.
Screening O=C(Cn1cccc1-c1nc(-c2ccc(F)cc2)no1)N1CCc2ccccc21 returned KDM5B inhibitor inactive.
Screening CC(=O)Nc1cc(NC(C)=O)cc(C(=O)NCC2CCCCC2)c1 returned KDM5B inhibitor inactive.
Screening Cc1cc(=S)n2cn[nH]c2n1 returned KDM5B inhibitor inactive.
Cc1cc(C)n2nc(SC(C)C(=O)Nc3c(Cl)cc(Cl)cc3Cl)nc2n1 (configuration not stated) was read as KDM5B inhibitor inactive.
`CCCCC(=O)Nc1oc2c(C)cccc2c(=O)c1-c1ccccc1` gave KDM5B inhibitor inactive.
Cc1ccc(C(=O)Nc2ccc3nc(SCC(=O)N4CCC(C)CC4)sc3c2)cc1 was read as KDM5B inhibitor inactive.
For Cc1cc(CN2CCn3c(nnc3-c3ccccc3)C2)no1 the results were KDM5B inhibitor inactive.
For CCC(C)NC(=O)COC(=O)c1ccc2nc(C)c(C)nc2c1 (configuration not stated) the results were KDM5B inhibitor inactive.
For CCCc1noc(-c2cccn3c(CNC(=O)c4ccc5cc[nH]c5c4)nnc23)n1 the results were KDM5B inhibitor inactive.
For CCOC(=O)c1ccc(Oc2c(C(F)(F)F)oc3cc(OC(=O)c4ccc(F)cc4)ccc3c2=O)cc1 the results were KDM5B inhibitor inactive.
`COc1ccccc1C(=O)N1CCc2nc(C3CC3)nc(-c3ccc(Cl)cc3)c2C1` gave KDM5B inhibitor inactive.
Screening O=C(Nc1ccc(F)cc1)c1ccc2c(c1)CCC2 returned KDM5B inhibitor inactive.
`CCCN(Cc1nnc(-c2ccccc2Cl)o1)C(=O)c1ccc(F)cc1Cl` gave KDM5B inhibitor inactive.
CN(C)CC(=O)N1C[C@@H]2C[C@H](C1)c1ccc(-c3ccccc3CN3CCOCC3)c(=O)n1C2 was read as KDM5B inhibitor 17.8µM*.
Screening Cc1cc(C)c(CNC(=O)c2cc(-c3ccccc3F)cc3c2OCCN3C)c(=O)[nH]1 returned KDM5B inhibitor 31.6µM*.
Screening Cc1cc(C)c(C#N)c(SCC(F)(F)F)n1 returned KDM5B inhibitor inactive.
For Cc1c(C(=O)N(CCc2cccs2)Cc2cccs2)[nH]c2c1C(=O)CC(C)(C)C2 the results were KDM5B inhibitor inactive.
c1ccc(CNc2ncc(-c3ccc(N4CCOCC4)cc3)c3c2OCC3)cc1 was read as KDM5B inhibitor 39.8µM*.
`CCc1nnc(NC(=O)CCc2ncc(-c3ccccc3Cl)o2)s1` gave KDM5B inhibitor inactive.
Screening O=C(c1cccc(N2CCCN(Cc3ccccc3)C2=O)c1)N1CCOCC1 returned KDM5B inhibitor inactive.
COc1ccc(Cl)cc1-c1nc(-c2nnn3c2COC(c2ccc(C)cc2)C3)no1 (configuration not stated) was read as KDM5B inhibitor inactive.
`Cc1cccnc1CN(C)C(=O)c1ccc2nc(-c3ccccc3)cn2c1` gave KDM5B inhibitor 28.2µM*.
Screening COc1ccc(-c2nc(N3CCOCC3)cc3c2CN(Cc2ccccc2)C3=O)cc1OC returned KDM5B inhibitor inactive.
Screening CC(C)(CNC(=S)NCc1ccccc1)CNC(=S)NCc1ccccc1 returned KDM5B inhibitor inactive.
For COc1ccc(-c2cnc(Nc3ccccc3)c3c2CCO3)cn1 the results were KDM5B inhibitor 39.8µM*.
